Measured values as given in PubChem BioAssay (Tox21).
Where “and” joins values, the source holds several entries; their conditions need not be identical. Equal entries are not always repeated. Inconclusive results are not listed. A call without a number means that no potency is given here. Unmarked numbers belong to inactive results. Calls of active or inactive are those of the source. Calls come from the whole dose curve; as a rule, active = well fitted cell-killing curve with a large enough effect in the repeat runs (not every such curve was filed as active); inconclusive = weak or mixed curves, or effect the other way; inactive = no such curve, though single readings can be large or run the other way.

Assay: qHTS assay to identify small molecule antagonists of the farnesoid-X-receptor (FXR) signaling pathway - cell viability counter screen (AID 743221); note: nearly all actives have a fitted effect of over 50% in size
Conditions: FXR-bla HEK293T viability, CellTiter-Glo luminescence, 16 h; series mostly up to 62.6 µM; activity change, negative = cytotoxicity: at the top concentration
Method in brief: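 GeneBLAzer FXR-UAS-bla HEK 293T cells, compound plus chenodeoxycholic acid (50 uM final), 16 h at 37 C. CellTiter-Glo added to the same wells after the beta-lactamase read; luminescence read after 30 min at room temperature as viability.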
Potency is the fitted concentration of half-maximal effect.

Row | Compound | Potency | activity change, negative = cytotoxicity [%]
1 | OC(CCl)CCl | inactive | –
2 | c1cc(N(CC2CO2)CC2CO2)ccc1OCC1CO1 (stereo not drawn) | – | 19.7
3 | CN(C)CCC=C1c2ccccc2CCc2ccccc21 | 43.7 µM (active) and 29.8 µM (active) | –
4 | NC=O | inactive | –
5 | O=CCc1ccccc1 | inactive | –
6 | CCCCOCCOCCOCCO | inactive | –
7 | CCOCCOCCO | inactive | –
8 | CCC(C)(O)CCCC(C)C (stereo not drawn) | inactive | –
9 | O=P(O)(O)O | inactive | –
10 | CCCCNS(=O)(=O)c1ccccc1 | – | 18.7
11 | Cc1ccc(C)c(O)c1C | inactive | –
12 | Cc1[nH]c(=O)c(C#N)cc1-c1ccncc1 | – | -6.26
13 | CNCCCC12CCC(c3ccccc31)c1ccccc12 | 38.9 µM (active) | –
14 | Cc1cccc(C(=O)O)c1 | inactive | –
15 | Nc1ncn([C@@H]2O[C@H](CO)[C@@H](O)[C@H]2O)c(=O)n1 | inactive | –
16 | OC1CCCCCCCCCCC1 | inactive | –
17 | c1ccncc1 | inactive | –
18 | Nc1ncnc2nc[nH]c12 | inactive | –
19 | CC(C(=O)O)c1cccc(C(=O)c2ccccc2)c1 (stereo not drawn) | inactive | –

Row | Compound | Potency | activity change, negative = cytotoxicity [%]
20 | Cc1c(C(N)=O)cc([N+](=O)[O-])cc1[N+](=O)[O-] | inactive | –
21 | CC(C)OC=O | inactive | –
22 | O=[N+]([O-])c1ccc2c(c1)Cc1ccccc1-2 | inactive | –
23 | Cc1c(OCC(F)(F)F)ccnc1CS(=O)c1nc2ccccc2[nH]1 (stereo not drawn) | inactive | –
24 | CC(C)OC(=O)C(C)(C)Oc1ccc(C(=O)c2ccc(Cl)cc2)cc1 | inactive | –
25 | c1ccc2c(c1)c1cccc3ccc4cccc2c4c31 | inactive | –
26 | O=Cc1ccccc1O | inactive | –
27 | C[C@]12CC[C@H]3[C@@H](CCC4=CC(=O)CC[C@@]43C)[C@@H]1CC[C@@H]2C(=O)CO | inactive | –
28 | O=CCCCC=O | inactive | –
29 | COC(C)COC(C)COC(C)CO (stereo not drawn) | inactive | –
30 | CC(C)Oc1ccc2c(=O)c(-c3ccccc3)coc2c1 | inactive | –
31 | C=C(C)C(=O)OCCOC(=O)C(=C)C | inactive | –
32 | Clc1nc(Cl)c(Cl)c(Cl)c1Cl | inactive | –
33 | O=C(/C=C/C=C/c1ccc2c(c1)OCO2)N1CCCCC1 | – | -3.43
34 | C[C@]12CCC(=O)C=C1CC[C@@H]1[C@@H]2C(=O)C[C@@]2(C)[C@H]1CC[C@]2(O)C(=O)CO | inactive | –
35 | CN1C(C(=O)Nc2ccccn2)=C(O)c2ccccc2S1(=O)=O | inactive | –
36 | Cc1ccc(C(=O)c2cc(O)c(O)c([N+](=O)[O-])c2)cc1 | – | -3.15
37 | CC(C)CC(C)(O)C#CC(C)(O)CC(C)C (stereo not drawn) | inactive | –
38 | O=c1oc(=O)c2cc3c(=O)oc(=O)c3cc12 | inactive | –
